# Experimental data as given in PubChem BioAssay.
# Values joined by “and” are separate entries in the source; they are usually repeats but may differ in a detail not shown here. Equal entries are not always repeated. Some compounds were tested as several samples or in several runs, with calls that do not always agree. Active and inactive are the calls of the source.
# How the values were obtained:
# [1] = E. coli DRC41 culture turbidity changes, primary screen, E. coli filamentation inducer project, strain DRC41, OD650, 48 h (AID 1152);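 further: E. coli MC1000 strain DRC41 lacking acrAB efflux pump and sulA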; details: E. coli DRC41 (acrAB sulA), higher = more signal, called active from +8 up or from −8 down
# [2] = small-molecule binders of probe aLefty1, primary screen, biochemical, small-molecule microarray, 635/667 nm fluorescence (AID 1153); details: higher = more signal;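 further: score merges spot fluorescence with signal-to-noise ratio from the scanned slide images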
# [3] = PSAC antagonists in infected red cells, primary screen, cell-based, P. falciparum Indochina, OD700, 1 h (AID 1154); details: P. falciparum Indochina infected RBC osmotic lysis, higher = more signal, called active from +8 up or from −8 down
# [4] = PSAC antagonists in infected red cells, primary screen, cell-based, P. falciparum Indochina, OD700, 2 h (AID 1155);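 further: lysis reports solute entry through the parasite surface anion channel PSAC; channel blockers reduce lysis of infected cells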; details: P. falciparum Indochina infected erythrocytes, osmotic lysis OD700; higher = more signal, called active from +8 up or from −8 down
# [5] = osmotic lysis modulators in infected erythrocytes, primary screen, PSAC antagonist project, cell-based, P. falciparum Indochina, OD700, 3 h (AID 1156); details: higher = more signal, called active from +8 up or from −8 down
# [6] = PSAC antagonists in infected red cells, primary screen, cell-based, P. falciparum Indochina, OD700, 18 h (AID 1157); details: P. falciparum Indochina infected erythrocytes, osmotic lysis OD700, 18 h; higher = more signal, called active from +8 up or from −8 down
# [7] = modulators of S6 phosphorylation in cells, primary screen, cell-based, A549, cytoblot, luminescence, serum-stimulated (AID 1158); details: A549 phospho-S6 cytoblot, 5 h, higher = more signal;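 further: serum-stimulated A549 lung adenocarcinoma cells; signal is phosphorylated S6 detected by cytoblot immunostaining with HRP secondary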
# [8] = biological target: NADPH oxidase 2 (Homo sapiens) (UniProt P04839); assay: NOX2-dependent H2O2 signal modulators, primary screen, NOX inhibitor project, cell-based, HEK293-NOX2, PMA-stimulated, Amplex Red fluorescence (AID 1159); details: 45 min, higher = more signal, called active from +8 up or from −8 down; further: test concentration not given here
# Chain of NADPH oxidase 2 (Homo sapiens) (P04839 whole entry, looked up): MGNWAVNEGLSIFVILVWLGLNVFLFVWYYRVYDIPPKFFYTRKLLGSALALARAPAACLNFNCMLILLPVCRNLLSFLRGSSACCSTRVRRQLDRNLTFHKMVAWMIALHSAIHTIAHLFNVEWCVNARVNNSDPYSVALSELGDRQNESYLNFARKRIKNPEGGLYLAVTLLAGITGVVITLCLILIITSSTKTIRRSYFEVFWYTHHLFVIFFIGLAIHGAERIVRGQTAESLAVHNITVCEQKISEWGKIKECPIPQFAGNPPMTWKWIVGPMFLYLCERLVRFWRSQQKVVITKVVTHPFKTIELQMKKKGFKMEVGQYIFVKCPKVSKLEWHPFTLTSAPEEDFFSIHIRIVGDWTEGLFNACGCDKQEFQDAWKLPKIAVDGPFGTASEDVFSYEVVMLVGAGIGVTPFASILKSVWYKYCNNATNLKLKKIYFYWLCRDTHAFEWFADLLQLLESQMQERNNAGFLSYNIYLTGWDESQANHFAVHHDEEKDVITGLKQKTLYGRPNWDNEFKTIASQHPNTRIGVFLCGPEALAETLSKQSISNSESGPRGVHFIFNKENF
# [9] = biological target: NADPH oxidase 4 (Homo sapiens) (UniProt Q9NPH5); assay: NOX4-dependent H2O2 signal modulators, primary screen, NOX inhibitor project, cell-based, HEK293-NOX4, tetracycline-induced, Amplex Red fluorescence (AID 1160); details: 45 min, higher = more signal, called active from +8 up or from −8 down
# Chain of NADPH oxidase 4 (Homo sapiens) (Q9NPH5 whole entry, looked up): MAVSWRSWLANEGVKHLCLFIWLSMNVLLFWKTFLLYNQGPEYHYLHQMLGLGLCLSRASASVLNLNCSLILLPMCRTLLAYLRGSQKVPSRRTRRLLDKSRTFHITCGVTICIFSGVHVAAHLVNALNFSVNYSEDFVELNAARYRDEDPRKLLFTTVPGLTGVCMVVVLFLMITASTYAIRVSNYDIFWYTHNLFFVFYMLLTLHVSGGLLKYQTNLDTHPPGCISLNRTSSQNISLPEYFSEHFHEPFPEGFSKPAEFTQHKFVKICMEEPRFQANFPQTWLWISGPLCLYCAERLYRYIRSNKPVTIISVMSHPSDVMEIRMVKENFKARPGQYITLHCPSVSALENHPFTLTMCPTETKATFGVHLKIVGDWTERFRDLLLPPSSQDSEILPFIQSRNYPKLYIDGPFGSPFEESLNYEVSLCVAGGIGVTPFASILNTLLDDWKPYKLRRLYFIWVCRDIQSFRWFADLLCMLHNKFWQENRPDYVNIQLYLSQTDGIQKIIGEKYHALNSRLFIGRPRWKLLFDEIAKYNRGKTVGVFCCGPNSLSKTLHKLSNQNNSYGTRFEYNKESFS
# [10] = biological target: NADPH oxidase 5 (Homo sapiens) (UniProt Q96PH1); assay: NOX5-dependent H2O2 signal modulators, primary screen, NOX inhibitor project, cell-based, HEK293-NOX5, Amplex Red fluorescence (AID 1161); details: HEK293-NOX5, ionomycin, 45 min, higher = more signal
# Chain of NADPH oxidase 5 (Homo sapiens) (Q96PH1 whole entry, looked up): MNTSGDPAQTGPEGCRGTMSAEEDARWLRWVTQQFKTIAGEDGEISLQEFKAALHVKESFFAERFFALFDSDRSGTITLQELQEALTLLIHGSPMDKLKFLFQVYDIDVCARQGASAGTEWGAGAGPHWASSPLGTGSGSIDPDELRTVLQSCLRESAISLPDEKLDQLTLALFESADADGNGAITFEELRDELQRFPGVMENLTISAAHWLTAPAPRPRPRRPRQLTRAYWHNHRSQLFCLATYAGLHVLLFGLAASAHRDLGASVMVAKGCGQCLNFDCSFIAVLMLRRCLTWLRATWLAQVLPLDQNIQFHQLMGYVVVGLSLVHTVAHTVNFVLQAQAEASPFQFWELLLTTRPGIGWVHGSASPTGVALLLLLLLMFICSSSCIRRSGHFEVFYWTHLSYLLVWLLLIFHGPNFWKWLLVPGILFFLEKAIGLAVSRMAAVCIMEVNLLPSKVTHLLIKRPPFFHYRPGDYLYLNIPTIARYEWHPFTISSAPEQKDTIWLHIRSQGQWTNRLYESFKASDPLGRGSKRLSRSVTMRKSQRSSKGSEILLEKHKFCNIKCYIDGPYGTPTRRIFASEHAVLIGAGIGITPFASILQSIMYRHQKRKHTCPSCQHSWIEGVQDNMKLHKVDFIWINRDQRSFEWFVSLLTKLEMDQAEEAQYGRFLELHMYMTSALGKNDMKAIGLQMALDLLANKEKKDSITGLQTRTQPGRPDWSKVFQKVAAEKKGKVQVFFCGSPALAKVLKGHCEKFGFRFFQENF
# [11] = A549 cell viability effects, profiling panel, calcein-AM fluorescence, 48 h, basal (AID 1162); details: higher = more signal; further: test concentration not given here
# [12] = adipocyte viability effects, profiling panel, cell-based, 3T3-L1 adipocytes, calcein-AM fluorescence, 48 h, basal (AID 1163); details: 3T3-L1 adipocytes viability, higher = more signal; further: test concentration not given here
# [13] = HepG2 cell viability effects, profiling panel, calcein-AM fluorescence, 48 h, basal (AID 1164); details: higher = more signal; further: test concentration not given here
# [14] = MM1S cell viability effects, profiling panel, calcein-AM fluorescence, 48 h, basal (AID 1165); details: higher = more signal;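 further: viability of MM1S multiple myeloma cells under basal unstimulated conditions; test concentration not given here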
# [15] = basal RPMI8226 viability, no added stimulus, profiling panel, cell-based, calcein-AM fluorescence, 48 h, PK04 Diversity Set (AID 1166); details: RPMI8226 myeloma viability, higher = more signal;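 further: cells grown under basal conditions without added stimulus; test concentration not given here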
# [16] = basal HepG2 mitochondrial membrane potential changes, profiling panel, cell-based, JC-1 fluorescence, 24 h, 100 nL compound (AID 1167); details: higher = more signal; further: test concentration not given here
# [17] = basal 3T3-L1 adipocyte mitochondrial potential changes, profiling panel, cell-based, JC-1 fluorescence, 3T3-L1 adipocytes, 24 h, 100 nL compound (AID 1168); details: JC-1 mitochondrial fluorescence, higher = more signal, called active from +8 up or from −8 down; further: test concentration not given here
# [18] = basal RPMI8226 mitochondrial membrane potential changes, profiling panel, cell-based, JC-1 fluorescence, 24 h, 100 nL compound (AID 1169); details: RPMI8226 myeloma, JC-1 mitochondrial potential fluorescence, higher = more signal; further: test concentration not given here
# [19] = basal MM1S mitochondrial membrane potential changes, profiling panel, cell-based, JC-1 fluorescence, 24 h, 100 nL compound (AID 1170); details: higher = more signal; further: test concentration not given here
# [20] = A549 lung cancer cell viability effects, profiling panel, resazurin fluorescence, 24 h, PK04 Diversity Set (AID 1171); details: higher = more signal, called active from +8 up or from −8 down; further: test concentration not given here
Structure (SMILES),z-score [1],composite z-score [2],z-score [3],z-score [4],z-score [5],z-score [6],z-score [7],z-score [8],z-score [9],z-score [10],z-score [11],z-score [12],z-score [13],z-score [14],z-score [15],z-score [16],z-score [17],z-score [18],z-score [19],z-score [20]
CO[C@H]1COC(=O)CC=C[C@@H](C)COC(=O)[C@H](CCSC)NC(=O)CC=C[C@@H]1C,-0.949 (inactive) and -0.0368 (inactive),-0.188 and 0.32,-0.304 (inactive) and 0.171 (inactive),-0.237 (inactive) and 0.588 (inactive),-0.425 (inactive) and -0.189 (inactive),0.256 (inactive) and -0.0409 (inactive),0.676 and 0.163,1.07 (inactive) and -1.99 (inactive),-0.824 (inactive) and 0.413 (inactive),-0.812 and -0.479,-0.875 and -0.577,0.584 and 0.153,-0.442 and 0.338,0.0739 and -0.242,-0.858 and 0.708,0.755 and 0.535,-0.153 (inactive) and 0.157 (inactive),-0.688 and 0.358,0.588 and 1.85,-0.8 (inactive) and 0.705 (inactive)
CCCCCN1CC=CC23O[C@@H]4C=CCCOC(=O)C4[C@H]2C(=O)N(C(C)CO)[C@@H]3C1=O (stereo not given in full),1.5 (inactive) and 0.971 (inactive),-0.962 and 1.57,2.38 (inactive) and 0.551 (inactive),0.174 (inactive) and 0.44 (inactive),0.833 (inactive) and 0.233 (inactive),0.0882 (inactive) and 0.454 (inactive),0.154 and 0.166,1.27 (inactive) and 1.08 (inactive),0.164 (inactive) and 0.696 (inactive),2.09 and 2.43,-0.345 and -0.691,0.94 and -0.707,-1.46 and -0.31,0.737 and 0.402,0.254 and -0.282,-0.473 and -1.11,-0.354 (inactive) and -0.522 (inactive),0.861 and -0.0156,-0.141 and 0.641,1.08 (inactive) and 0.713 (inactive)
C[C@@]1([C@@H](NC(=O)Cc2ccccc2)c2ccc(-c3ccccc3)cc2)C[C@H]1C1CCCCC1,-1.01 (inactive) and -1.14 (inactive) and -2.63 (inactive),1.31 and 1.96 and -0.533,2.55 (inactive) and 0.584 (inactive) and 10.1 (active),-0.208 (inactive) and 0.325 (inactive) and 1.68 (inactive),1.01 (inactive) and 1.19 (inactive) and 0.922 (inactive),-1.51 (inactive) and 0.741 (inactive) and 0.644 (inactive),1.28 and -0.396 and -0.729,-4.2 (inactive) and -0.505 (inactive) and -1.36 (inactive),-5.91 (inactive) and -3.11 (inactive) and -1.7 (inactive),-3.09 and 0.173 and 0.832,-2.72 and -1.23 and -1.42,0.765 and -0.0714 and -0.863,-2.87 and -0.861 and -0.802,-2.91 and -1.81 and -2,-4.81 and -1.41 and -1.24,-3.9 and -0.895 and 0.848,0.111 (inactive) and -0.332 (inactive) and -1.75 (inactive),-0.936 and -0.586 and -0.431,-1.71 and 0.0165 and -1.06,-0.609 (inactive) and 3.96 (inactive) and -0.816 (inactive)
CCCCN1CC=CC23O[C@@H]4C=CCCOC(=O)C4[C@H]2C(=O)N(C(C)CO)[C@@H]3C1=O (stereo not given in full),-0.462 (inactive) and -0.0672 (inactive),-0.007 and 0.0181,1.77 (inactive) and 0.636 (inactive),0.446 (inactive) and 1.06 (inactive),0.874 (inactive) and 1.09 (inactive),0.234 (inactive) and 0.601 (inactive),1.48 and 1.2,1.49 (inactive) and 1.3 (inactive),0.784 (inactive) and 0.359 (inactive),2.31 and 2,-0.301 and -0.336,-0.457 and -0.57,-0.469 and -0.612,1.07 and 0.893,-0.736 and -0.717,-0.494 and -0.753,-0.433 (inactive) and -0.828 (inactive),-0.129 and 0.0982,-0.686 and -0.347,0.237 (inactive) and -0.595 (inactive)
CC(C)[Si]1(C(C)C)OCc2cc(CCCc3cc4c(c(CCc5ccccc5)n3)[Si](C(C)C)(C(C)C)OC4)nc(CCc3ccccc3)c21,2.34 (inactive) and -0.836 (inactive),-0.147 and -0.192,1.1 (inactive) and 0.221 (inactive),-0.712 (inactive) and -0.436 (inactive),-1.01 (inactive) and -0.355 (inactive),-0.788 (inactive) and -0.406 (inactive),0.0671 and -0.999,1.5 (inactive) and 0.412 (inactive),0.0233 (inactive) and 0.608 (inactive),-2.98 and -0.0908,0.148 and -0.222,0.673 and -0.626,-0.661 and -0.566,-1.66 and 0.326,-1.09 and -0.322,-0.508 and -1.19,1.72 (inactive) and -1 (inactive),-0.152 and 1.02,-0.38 and -0.852,0.576 (inactive) and -0.19 (inactive)
